This is a sample that favours compounds with a hit; in the whole collection about 2.6% have one here.
NOTCH agonist = agonists of NOTCH signaling; NOTCH signaling luciferase reporter cells, luminescence; activation, % at 2.5 µM; 0.4% of 15,000 active; AID 434982, 2010; in the data active means activation above about 2.2%
PME-1 Maybr inh = inhibitors of human PME-1 in Maybridge library. Protein phosphatase methylesterase 1 (Homo sapiens), Q9Y570. recombinant PME-1, FP-Rh probe fluorescence polarization. inhibition, % at 9 µM. 0.5% of 16,000 active. AID 2291, 2010; in the data active means inhibition above about 30%
Target sequence (Q9Y570 whole entry, looked up): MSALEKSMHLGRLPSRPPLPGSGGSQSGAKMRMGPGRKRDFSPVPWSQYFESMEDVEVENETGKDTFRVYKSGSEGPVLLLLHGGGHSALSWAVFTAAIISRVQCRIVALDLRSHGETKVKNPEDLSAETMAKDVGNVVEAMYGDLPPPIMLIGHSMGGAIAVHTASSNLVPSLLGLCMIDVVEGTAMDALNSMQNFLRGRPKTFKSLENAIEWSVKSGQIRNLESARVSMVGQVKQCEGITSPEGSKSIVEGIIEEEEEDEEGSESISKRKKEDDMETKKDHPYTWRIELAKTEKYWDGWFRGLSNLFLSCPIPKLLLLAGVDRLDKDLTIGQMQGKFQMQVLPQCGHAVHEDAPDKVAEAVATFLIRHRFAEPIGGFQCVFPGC
OPRK1 antag MB = antagonists of human kappa opioid receptor OPRK1, Maybridge library | OPRK1 cells, antagonist mode, fluorescence readout | 0.4% of 16,000 active | inhibition, % at 9 µM; in the data active means inhibition above about 50%
TLR4-MyD88 inh = inhibitors of human TLR4-MyD88 binding | Toll-like receptor 4 (Homo sapiens), O00206 | Cell-based TLR4-MyD88 binding inhibition assay | inhibition, % at 10 µM | 0.06% of 16,000 active | AID 811, 2007; in the data active means inhibition above about 45%
S1P1 agonist = activates the human S1P1 receptor. S1P1 agonist cell-based reporter assay. Sphingosine 1-phosphate receptor 1 (Homo sapiens), P21453. 1.5% of 16,000 active. activation, % at 4.5 µM; in the data active means activation above about 80%
Active calls of the source: *.

What do the screens show for `COC(=O)c1ccccc1-n1cccc1C(=O)OC`?
NOTCH agonist: 0; PME-1 Maybr inh: 1; OPRK1 antag MB: 3; TLR4-MyD88 inh: 4; S1P1 agonist: -1

How did O=C(Nc1ccc(N2CCN(c3ncccc3C(F)(F)F)CC2)nc1)Nc1ccc(F)cc1F do in these assays?
NOTCH agonist: 0; PME-1 Maybr inh: -6; OPRK1 antag MB: 10; TLR4-MyD88 inh: -5; S1P1 agonist: 19

Results for C#CCOC(=O)Nc1cnc(Sc2ccccc2)c(C(F)(F)F)c1 ?
NOTCH agonist: 0; PME-1 Maybr inh: -4; OPRK1 antag MB: -11; TLR4-MyD88 inh: 12; S1P1 agonist: 11

Results for Cc1cc2c(N)cccc2nn1 ?
NOTCH agonist: -1; PME-1 Maybr inh: 106*; OPRK1 antag MB: -1; TLR4-MyD88 inh: 1; S1P1 agonist: -21

Results for CC(=O)Nc1ccc(F)cc1NC=C(C#N)C#N ?
NOTCH agonist: 0; PME-1 Maybr inh: 3; OPRK1 antag MB: 13; TLR4-MyD88 inh: 2; S1P1 agonist: 1

How did CSC(=CC(=O)c1ccncc1)SC do in these assays?
NOTCH agonist: 3.5*; PME-1 Maybr inh: 3; OPRK1 antag MB: 2; TLR4-MyD88 inh: -11; S1P1 agonist: -5

Results for COc1cc2c(cc1OC)C(C)N(C(=O)c1sc(-c3cnccn3)nc1C)CC2 (configuration not stated) ?
NOTCH agonist: 0; PME-1 Maybr inh: 10; OPRK1 antag MB: 1; TLR4-MyD88 inh: -6; S1P1 agonist: -24

Results for COc1ccc(C(N)=S)cc1[N+](=O)[O-] ?
NOTCH agonist: 1; PME-1 Maybr inh: 4; OPRK1 antag MB: 12; TLR4-MyD88 inh: 1; S1P1 agonist: 13

What do the screens show for `N#Cc1cccc(C#N)c1Oc1ccc(N)cc1`?
NOTCH agonist: -1; PME-1 Maybr inh: 2; OPRK1 antag MB: 94*; TLR4-MyD88 inh: 0; S1P1 agonist: 1

Results for Oc1[nH]c2ccccc2c1N=Nc1nc(-c2ccc(Br)cc2)cs1 ?
NOTCH agonist: 0; PME-1 Maybr inh: 14; OPRK1 antag MB: 15; TLR4-MyD88 inh: -1; S1P1 agonist: 82*

How did Cc1c(S(=O)(=O)C(C)C)c(N)n(Cc2ccc(F)c(Cl)c2)c1C do in these assays?
NOTCH agonist: 0; PME-1 Maybr inh: -3; OPRK1 antag MB: -3; TLR4-MyD88 inh: -2; S1P1 agonist: -22

What do the screens show for `O=C1c2ccccc2S(=O)(=O)N1CCS(=O)(=O)c1ccc(Cl)cc1Cl`?
NOTCH agonist: -1; PME-1 Maybr inh: 2; OPRK1 antag MB: -19; S1P1 agonist: 91*

What do the screens show for `CC1CCc2c(sc(NC(=O)CSc3nc4ccccc4o3)c2C#N)C1` (configuration not stated)?
NOTCH agonist: 0; PME-1 Maybr inh: -2; OPRK1 antag MB: -2; TLR4-MyD88 inh: -2; S1P1 agonist: 19

Results for CS(=O)(=O)/C(C#N)=C/c1ccccc1OCc1c(Cl)cccc1Cl ?
NOTCH agonist: 0; PME-1 Maybr inh: 7; OPRK1 antag MB: 23; TLR4-MyD88 inh: -5; S1P1 agonist: 30

What do the screens show for `Cn1nc(C(F)(F)F)c(-c2ccccc2)c1N1C(=O)C2C3C=CC(C3)C2C1=O` (configuration not stated)?
NOTCH agonist: 0; PME-1 Maybr inh: 2; OPRK1 antag MB: -36; TLR4-MyD88 inh: 6; S1P1 agonist: 86*

What do the screens show for `Cc1oc(C(C)(C)C)cc1C(=O)NC1CCN(Cc2ccccc2)CC1`?
NOTCH agonist: -1; PME-1 Maybr inh: 2; OPRK1 antag MB: 45; TLR4-MyD88 inh: 1; S1P1 agonist: -4

How did O=C(NCc1ccccn1)Nc1csc2ccccc12 do in these assays?
NOTCH agonist: 0; PME-1 Maybr inh: 1; OPRK1 antag MB: 7; TLR4-MyD88 inh: 9; S1P1 agonist: 11

How did O=C1Nc2ccccc2/C1=C\c1c[nH]c2ccccc12 do in these assays?
NOTCH agonist: 0; PME-1 Maybr inh: 34*; OPRK1 antag MB: 6; TLR4-MyD88 inh: 4; S1P1 agonist: 19

Results for N/C(=N/OC(=O)Nc1cccc(C(F)(F)F)c1)C1COc2ccccc2O1 (configuration not stated) ?
NOTCH agonist: 2.4*; PME-1 Maybr inh: 0; OPRK1 antag MB: 6; TLR4-MyD88 inh: -5; S1P1 agonist: -1

Results for NC(=O)c1cc2c(c([N+](=O)[O-])c1)-c1c(cc(C(N)=O)cc1[N+](=O)[O-])C2=O ?
NOTCH agonist: 0; PME-1 Maybr inh: 38*; OPRK1 antag MB: -7; TLR4-MyD88 inh: 7; S1P1 agonist: -8

Results for N#C/C(N=Cc1cc(Cl)cc(Cl)c1O)=C(\C#N)N=Cc1cc(Cl)cc(Cl)c1O ?
NOTCH agonist: 0; PME-1 Maybr inh: 11; OPRK1 antag MB: 16; TLR4-MyD88 inh: 14; S1P1 agonist: -7

What do the screens show for `O=C(O)/C(=C/c1ccsc1)c1cc(F)cc(F)c1`?
NOTCH agonist: 0; PME-1 Maybr inh: -2; OPRK1 antag MB: -3; TLR4-MyD88 inh: 9; S1P1 agonist: -13

How did O=C(O)c1ccccc1/C=C/c1cccs1 do in these assays?
NOTCH agonist: 0; PME-1 Maybr inh: 2; OPRK1 antag MB: 9; TLR4-MyD88 inh: -10; S1P1 agonist: -2

How did COc1cccc(C(=O)N/N=C(\C)c2ccccc2O)c1 do in these assays?
NOTCH agonist: 0; PME-1 Maybr inh: -4; OPRK1 antag MB: -13; TLR4-MyD88 inh: 8; S1P1 agonist: 24

What do the screens show for `COC(=O)C1=CN2c3ccccc3SC2(C(=O)OC)C(C(=O)OC)=C1C(=O)OC` (configuration not stated)?
NOTCH agonist: 0; PME-1 Maybr inh: 0; OPRK1 antag MB: -9; S1P1 agonist: 99*

How did C/C(=N\N=C(/N)SCc1cc(F)cc2c1OCOC2)c1ccc(C)nc1 do in these assays?
NOTCH agonist: -1; PME-1 Maybr inh: 0; OPRK1 antag MB: -5; TLR4-MyD88 inh: -4; S1P1 agonist: 90*

What do the screens show for `Cc1ccc(Cn2nc(C(=O)O/N=C(\N)c3ccccc3)cc2C)cc1`?
NOTCH agonist: 0; PME-1 Maybr inh: -14; OPRK1 antag MB: 4; TLR4-MyD88 inh: -13; S1P1 agonist: 100*

What do the screens show for `COCCCNC1=C(C#N)C(=O)NC(C2CC=CCC2)S1` (configuration not stated)?
NOTCH agonist: 0; PME-1 Maybr inh: 2; OPRK1 antag MB: 11; TLR4-MyD88 inh: 5; S1P1 agonist: -1

Results for Nc1c(C(=O)N/N=C/c2ccc3c(c2)OCO3)sc2nnc(-c3ccccc3)c(-c3ccccc3)c12 ?
NOTCH agonist: 0; PME-1 Maybr inh: 25; OPRK1 antag MB: 80*; TLR4-MyD88 inh: 7; S1P1 agonist: 76

Results for COc1ccc(C(=O)Nc2ccc(N3CCN(c4ncccc4C(F)(F)F)CC3)nc2)cc1 ?
NOTCH agonist: -1; PME-1 Maybr inh: 7; OPRK1 antag MB: 9; TLR4-MyD88 inh: -12; S1P1 agonist: 93*

Results for C#CCOC(=O)Nc1cnc(Oc2c(Cl)cccc2Cl)c(C(F)(F)F)c1 ?
NOTCH agonist: 0; PME-1 Maybr inh: -21; OPRK1 antag MB: 12; TLR4-MyD88 inh: 1; S1P1 agonist: 99*

Results for O=C(NCCNc1nccc(C(F)(F)F)n1)C1CC1 ?
NOTCH agonist: 1; PME-1 Maybr inh: 96*; OPRK1 antag MB: -1; TLR4-MyD88 inh: 10; S1P1 agonist: 6

Assay outcomes (PubChem)
